16 compounds from PubChem BioAssay (Tox21) can be followed below.

Assay [1] in a line: qHTS assay to test for compound auto fluorescence at 535 nm (green) in HEK293 cells (AID 720680). Background: Quantitative high-throughput screening tests each substance at several concentrations.
A short description of assay [2]: qHTS assay to test for compound auto fluorescence at 460 nm (blue) in HEK293 cell free culture (AID 720681). Note: potency is the fitted concentration of half-maximal effect. In outline: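 Test compounds were pinned into cell-free culture medium (DMEM with 10% FBS) and fluorescence was read directly at Ex/Em 405/460 nm. Signals were expressed as fluorescence equivalents of triamterene, with DMSO vehicle as control.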
A short description of assay [3]: qHTS assay to test for compound auto fluorescence at 535 nm (green) in HEK293 cell free culture (AID 720682). In outline: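 Fluorescein serves as the green reference fluorophore; each compound's intrinsic emission at 535 nm (excitation 485 nm) is reported as an equivalent amount of that dye, measured in serum-containing DMEM without cells.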
The nature of assay [4]: qHTS assay to test for compound auto fluorescence at 590 nm (red) in HEK293 cell free culture (AID 720683). In outline: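 Tox21 10K library compounds were pinned into cell-free DMEM with 10% FBS and fluorescence was read at excitation 540 nm. Activity is expressed as Rose Bengal sodium equivalency.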
A short description of assay [5]: qHTS assay to test for compound auto fluorescence at 590 nm (red) in HepG2 cell free culture (AID 720684). In outline:
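Red fluorescence (540 nm excitation, 590 nm emission) was measured after compound transfer into cell-free MEM supplemented with 10% FBS. Values are equivalencies against Rose Bengal sodium.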

The nature of assay [6]: qHTS assay to test for compound auto fluorescence at 460 nm (blue) in HepG2 cell free culture (AID 720685). Note: potency is the fitted concentration of half-maximal effect. A digest of the protocol:
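Compound (23 nL) or DMSO pinned into cell-free MEM with 10% FBS; blue fluorescence read at 405/460 nm excitation/emission, expressed as auto-fluorescence equivalency to triamterene.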

Assay [7] is described as follows: qHTS assay to test for compound auto fluorescence at 535 nm (green) in HepG2 cell free culture (AID 720686).
The nature of assay [8]: qHTS assay to test for compound auto fluorescence at 460 nm (blue) in HepG2 cells (AID 720687). Note: potency is the fitted concentration of half-maximal effect. In outline:
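Cells (2,000/well in MEM with 10% FBS) attached overnight at 37 C, then were exposed to compound or DMSO for 1 hr at 37 C, 5% CO2. Fluorescence read at Ex/Em 405/460 nm, expressed as triamterene-equivalent signal.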

Assay [9] can be described thus: qHTS assay to identify small molecule antagonists of the glucocorticoid receptor (GR) signaling pathway - cell viability counter screen (AID 720693). Note: nearly all actives have a fitted effect of over 55% in size. Note: potency is the fitted concentration of half-maximal effect.
The nature of assay [10]: qHTS assay for identifying genotoxic compounds that show differential cytotoxicity against isogenic chicken DT40 cell lines with known DNA damage response pathways - Rev3 mutant cell line (AID 743014). Note: nearly all actives have a fitted effect of over 55% in size. Note: potency is the fitted concentration of half-maximal effect.
Assay [11] is described as follows: qHTS assay to identify small molecule antagonists of the androgen receptor (AR) signaling pathway using the MDA cell line - cell viability counter screen (AID 743041; note: nearly all actives have a fitted effect of over 45% in size; note: potency is the fitted concentration of half-maximal effect). A digest of the protocol:
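MDA-kb2 AR-luc human breast carcinoma cells (MMTV-luciferase, AR/GR responsive) were treated with compounds plus R1881 agonist for 16 h at 37 °C. Viability was read as CellTiter-Fluor fluorescence in the same wells as the reporter assay.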

Assay [12] is described as follows: qHTS assay for identifying genotoxic compounds that show differential cytotoxicity against isogenic chicken DT40 cell lines with known DNA damage response pathways - wild type cell line (AID 743012). Note: nearly all actives have a fitted effect of over 60% in size. Note: potency is the fitted concentration of half-maximal effect. In outline: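 Using parental DT40 (300 cells/well), compounds delivered in DMSO incubate 40 h at 37 C/5% CO2. CellTiter-Glo reagent then stands 30 min at room temperature, and luminescence gives cell viability.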

A short description of assay [13]: qHTS assay to identify small molecule antagonists of the androgen receptor (AR) signaling pathway - cell viability counter screen (AID 743033; note: nearly all actives have a fitted effect of over 45% in size).
Assay [14] deals with Androgen receptor (Homo sapiens) (UniProt P10275). Kind of assay: qHTS assay to identify small molecule agonists of the androgen receptor (AR) signaling pathway using the MDA cell line (AID 743040; note: nearly all actives have a fitted effect of over 20% in size). A digest of the protocol: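 MDA-kb2 breast carcinoma cells stably carrying an MMTV-driven luciferase reporter (AR- and GR-responsive) were seeded and held 5 h at 37C, 0% CO2, then exposed to compounds in DMSO for 16 h. Luminescence was read 30 min after ONE-Glo addition.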

Assay [15] shares this target. As to the kind of experiment: qHTS assay to identify small molecule antagonists of the androgen receptor (AR) signaling pathway using the MDA cell line (AID 743042; note: nearly all actives have a fitted effect of over 55% in size). In outline: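 MDA-kb2 cells (human breast carcinoma, stably carrying an MMTV-luciferase reporter responsive to AR and GR) were plated at 3,000 cells/well and preincubated 5 hr at 37C, then given compound plus R1881 agonist for 16 h. ONE-Glo luminescence was read.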

A short description of assay [16]: qHTS assay for identifying genotoxic compounds that show differential cytotoxicity against isogenic chicken DT40 cell lines with known DNA damage response pathways - Rad54/Ku70 mutant cell line (AID 743015). Note: nearly all actives have a fitted effect of over 60% in size. Note: potency is the fitted concentration of half-maximal effect.
Assay [17] addresses Androgen receptor (Homo sapiens) (UniProt P10275). As to the kind of experiment: qHTS assay to identify small molecule agonists of the androgen receptor (AR) signaling pathway (AID 743036; active = well fitted activation curve with a large enough effect in the signal ratio in the repeat runs, with a control signal flat, not every such curve was filed as active; the % refers to the signal ratio). A digest of the protocol: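 Fluorescence from a beta-lactamase FRET substrate served as read-out in AR-UAS-bla GripTite HEK293 cells. Cells were treated with DMSO-dissolved compounds for 16 h at 37C, then with LiveBLAzer B/G substrate for 2 h at room temperature.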

Structures are written as SMILES. Results filed as inconclusive are left out. Activity calls are given as the source filed them. Unless noted, calls come from the whole dose curve; as a rule, active = well fitted curve in the direction sought with a large enough effect in the repeat runs; inconclusive = weak or mixed curves; inactive = no such curve, though single readings can be large; an effect the other way counts as inactive or inconclusive.
Tags give direction and shape of the fitted curve or compound fluorescence and quenching.

Sequence of Androgen receptor (Homo sapiens) (P10275 whole entry, looked up): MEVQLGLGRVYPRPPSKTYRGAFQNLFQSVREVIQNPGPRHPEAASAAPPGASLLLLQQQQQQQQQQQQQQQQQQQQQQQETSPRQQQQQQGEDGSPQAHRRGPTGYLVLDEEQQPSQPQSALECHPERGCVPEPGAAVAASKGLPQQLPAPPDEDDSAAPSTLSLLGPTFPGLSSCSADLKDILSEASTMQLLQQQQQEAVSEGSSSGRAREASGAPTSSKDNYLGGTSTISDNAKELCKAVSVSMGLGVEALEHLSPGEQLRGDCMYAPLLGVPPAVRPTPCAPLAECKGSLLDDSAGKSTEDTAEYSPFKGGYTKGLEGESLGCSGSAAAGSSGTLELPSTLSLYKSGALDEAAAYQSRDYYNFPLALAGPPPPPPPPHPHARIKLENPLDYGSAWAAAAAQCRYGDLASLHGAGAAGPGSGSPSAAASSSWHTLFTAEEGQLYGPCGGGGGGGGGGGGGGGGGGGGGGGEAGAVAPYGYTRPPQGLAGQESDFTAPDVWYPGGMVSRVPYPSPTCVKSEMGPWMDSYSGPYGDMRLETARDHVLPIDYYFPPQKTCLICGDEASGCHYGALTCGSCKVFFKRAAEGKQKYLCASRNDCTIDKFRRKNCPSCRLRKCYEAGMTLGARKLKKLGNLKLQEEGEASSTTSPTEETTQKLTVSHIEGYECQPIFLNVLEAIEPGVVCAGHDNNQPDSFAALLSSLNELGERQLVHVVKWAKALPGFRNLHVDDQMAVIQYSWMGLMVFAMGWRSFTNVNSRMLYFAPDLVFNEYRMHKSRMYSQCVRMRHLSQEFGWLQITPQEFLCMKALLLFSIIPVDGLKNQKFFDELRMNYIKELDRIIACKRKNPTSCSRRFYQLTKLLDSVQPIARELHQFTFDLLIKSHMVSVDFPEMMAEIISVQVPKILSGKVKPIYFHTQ

Regarding `Cc1cc2c3c(c1)C(c1ccccc1)=N[C@@H](NC(=O)c1ccncc1)C(=O)N3CC2`, the compound was classed as inactive in assay [1], in [3], in assay [4] and in assay [5]. Also, the Potency entry in assay [2], in assay [6], in [7], in assay [8], in assay [9] and in assay [11] was “inactive” in each case. The Potency in assay [10] is 61.1 µM (active).

On to `CNN`, for which the compound was classed as inactive in [1], in [3], in assay [4] and in assay [5]. Also, the Potency entry in assay [2], in assay [6], in assay [7], in assay [8], in [9] and in [12] was “inactive” throughout. In addition, the Potency result in assay [10] and in assay [13] was “inactive” throughout.

As to `O=c1[nH]c(Cl)c(Cl)cc1Cl`, the compound was classed as inactive in [1], in assay [3], in assay [4], in assay [5] and in assay [14]. For the same compound, the Potency result in assay [2], in assay [6], in [7], in assay [8], in assay [9] and in [12] was “inactive” in each case. Moreover, the Potency entry in assay [10], in assay [13], in assay [11] and in assay [15] was “inactive” in each case.

Take `CC(C)C(Br)C(=O)NC(N)=O` (stereo unspecified): the result in assay [1], in assay [3], in assay [4] and in assay [5] was inactive. The Potency result in assay [2], in [6], in [7], in assay [8], in [9] and in [10] was “inactive” in each case. Moreover, the Potency entry in assay [16] and in assay [11] was “inactive” in each case.

Turning to `CCCCC(CC)COC(=O)OOC(C)(C)C` (stereo unspecified), the compound was classed as inactive in assay [1], in assay [3], in assay [4] and in [5]. In addition, the Potency entry in assay [2], in assay [6], in assay [7], in assay [8], in assay [9] and in [10] was “inactive” in each case. Moreover, the Potency entry in assay [16], in [13] and in assay [11] was “inactive” each time.

Turning to `CCC(C)c1cccc(C(C)CC)c1O` (stereo unspecified), the result in [1], in [3], in [4] and in assay [5] was inactive. For the same compound, the Potency entry in [2], in assay [6], in assay [7], in [8], in assay [9] and in assay [11] was “inactive” throughout.

Take `O=[N+]([O-])c1cc(C(F)(F)F)c(Cl)c([N+](=O)[O-])c1Nc1ncc(C(F)(F)F)cc1Cl`: the call in assay [1], in [3], in assay [4] and in assay [5] was inactive. Besides, the Potency entry in assay [2], in assay [6], in assay [7] and in assay [8] was “inactive” each time. Further, the Potency in assay [9] was 21.9 µM (active); in assay [12], 0.0969 µM (active); in assay [10], 0.137 µM (active); in [16], 0.137 µM (active); in [11], 15.4 µM (active).

In the case of `O=[N+]([O-])c1cccc2cccc([N+](=O)[O-])c12`, the result in assay [1], in [3], in assay [4] and in assay [5] was inactive. The Potency result in [2], in [6], in [7], in assay [8], in [9] and in assay [13] was “inactive” throughout. For the same compound, the Potency result in assay [11] was “inactive”. Besides, the Potency in assay [10] and in assay [16] was 61.4 µM (active) each time.

For `CC(=O)O.CC(=O)O.CC(=O)O.CC(=O)O.CC(=O)O.CC(=O)O.CC(=O)O.O.O.[Cr].[Cr].[Cr]`, the compound was classed as inactive in assay [1], in assay [3], in assay [4] and in [5]. In addition, the Potency result in assay [2], in assay [6], in assay [7], in assay [8], in assay [9] and in [12] was “inactive” throughout. Moreover, the Potency entry in [10] and in assay [13] was “inactive” throughout.

On to `COP(=S)(OC)Oc1ccc([N+](=O)[O-])c(C)c1`, for which the compound was classed as inactive in assay [1], in assay [3], in [4] and in assay [5]. In addition, the Potency entry in [2], in [6], in assay [7], in assay [8], in [9] and in assay [16] was “inactive” in each case.

`N#Cc1c2ccccc2cc2ccccc12`: the result in assay [1], in [3], in assay [4], in assay [5] and in assay [14] was inactive. Further, the Potency in assay [2] was 2.51 µM (active); in assay [6], 2.51 µM [fluorescent] (active); in [8] it was 2.82 µM [fluorescent] (active). Moreover, the Potency entry in [7], in assay [9], in [10], in [16], in assay [13] and in assay [11] was “inactive” in each case. For the same compound, the Potency result in assay [15] is “inactive”.

Turning to `N#CCCl`, the compound was classed as inactive in assay [1], in assay [3], in [4] and in assay [5]. The Potency result in assay [2], in assay [6], in [7], in assay [8], in assay [9] and in assay [12] was “inactive” each time. In addition, the Potency entry in assay [10], in assay [13] and in assay [11] was “inactive” throughout.

For the compound `COP(=S)(NC(C)C)Oc1ccc(C)cc1[N+](=O)[O-]` (stereo unspecified), the outcome in assay [1], in [3], in assay [4] and in assay [5] was inactive. Also, the Potency result in assay [2], in assay [6], in assay [7], in [8], in [9] and in [13] was “inactive” in each case. Also, the Potency was 54.5 µM (active) in [12] and 61.1 µM (active) in assay [16].

Consider `CC(=O)[O-].CC(=O)[O-].CC(=O)[O-].[Cr+3]`, for which the compound was called inactive in assay [1], in assay [3], in assay [4] and in assay [5]. Further, the Potency result in [2], in assay [6], in assay [7], in assay [8], in assay [9] and in [13] was “inactive” throughout. Further, the Potency entry in assay [11] was “inactive”. The Potency in assay [10] was 60.9 µM (active); in assay [16], 19.3 µM (active).

With `CCNS(=O)(=O)C(F)(F)C(F)(F)C(F)(F)C(F)(F)C(F)(F)C(F)(F)C(F)(F)C(F)(F)F`, the result in [1], in [3], in assay [4], in assay [5], in [17] and in assay [14] was inactive. The Potency entry in assay [2], in [6], in [7], in assay [8], in assay [9] and in [13] was “inactive” in each case. Further, the Potency result in [11] and in assay [15] was “inactive” throughout.

In the case of `CC(=O)C(Cl)C(=O)N(C)C` (stereo unspecified), the call in [1], in assay [3], in assay [4] and in assay [5] was inactive. Besides, the Potency entry in [2], in assay [6], in [7], in assay [8], in assay [9] and in assay [13] was “inactive” throughout. In addition, the Potency entry in [11] is “inactive”. For the same compound, the Potency in [10] was 24.3 µM (active); in assay [16], 61.1 µM (active).
